Experimental data taken from the supplement of paper PMC9950053.
Counter-ions that a name gives are not always drawn.

tested on: Danio rerio larvae (5 dpf); assay: combined upward orientation toward moving lines (periods 7-14) minus DMSO control (percentage points); higher = more orientation with moving lines than DMSO larvae; conditions: 10 µM; exposure time: 3 h pre-incubation + 3 h imaging
Experimental: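 Wild-type 5 dpf zebrafish larvae (n=48 per drug, 96-well plates, 28.5 °C) were exposed to Tocris FDA-approved library compounds at 10 µM (0.1% DMSO) for 3 h before and 3 h during imaging. Images were taken every 6 s during visual and acoustic stimuli, and larvae were tracked with Z-LaP Tracker. Each measure is the treated-group mean minus the DMSO control mean (n=844), in percentage points. This mapping covers compounds with 5-character plate codes.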

Row | SMILES | combined upward orientation toward moving lines
1 | COc1ccc(C(CN(C)C)C2(O)CCCCC2)cc1 (stereo unspecified) [Venlafaxine hydrochloride] | 0.349
